Test results reported in PubChem BioAssay (NCI).
Compounds without any hit were thinned out: in the full panel of roughly 79,000, 15% have a hit. The source made the active and inactive calls. Rule as the data show it: active = growth inhibition above about 70%; inactive = the rest.

Assays:
[1] = NCI Yeast Anticancer Drug Screen. Data for the rad52 strain (AID 147);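 also: 0% = growth of vehicle-treated control cultures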; settings: S. cerevisiae rad52 mutant growth inhibition, stronger effect = higher value
How it was run: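 DNA repair-defective yeast; compound exposure; growth scored against vehicle controls.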

[2] = NCI Yeast Anticancer Drug Screen. Data for the wt1 strain (AID 149);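 also: 0% = growth of vehicle-treated wt1 cultures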; settings: S. cerevisiae wt1 strain (SPY 50644) growth inhibition, stronger effect = higher value
How it was run: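 Measured: growth of wt1 yeast under compound versus vehicle treatment, reported as inhibition.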

[3] = NCI Yeast Anticancer Drug Screen. Data for the rad50EPP+ strain (AID 151);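 also: 0% = growth of vehicle-treated control cultures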; settings: S. cerevisiae rad50 mutant strain, stronger effect = higher value
How it was run: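 rad50EPP+ yeast treated with test compounds. Readout: growth vs vehicle control.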

[4] = NCI Yeast Anticancer Drug Screen. Data for the rad50 strain (AID 155);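 also: 0% = growth of vehicle-only cultures of the same strain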; settings: S. cerevisiae rad50 strain growth inhibition, stronger effect = higher value
How it was run: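 Growth of the mutant yeast was measured after compound exposure and referenced to vehicle-treated cultures.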

[5] = NCI Yeast Anticancer Drug Screen. Data for the mec2-1 strain (AID 157); settings: S. cerevisiae mec2-1 strain, stronger effect = higher value
How it was run: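 Growth inhibition is read against vehicle-treated controls after compound exposure of the mec2-1 yeast strain, which is defective in DNA damage repair or cell cycle control.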

[6] = NCI Yeast Anticancer Drug Screen. Data for the rad14 strain (AID 159);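 also: 0% = growth of vehicle-treated control cultures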; settings: S. cerevisiae rad14 strain growth inhibition, stronger effect = higher value
How it was run: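 Here, inhibition of yeast growth was measured after compound exposure, using a strain with a genetic defect in DNA damage repair and vehicle-treated cultures as the reference.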

[7] = NCI Yeast Anticancer Drug Screen. Data for the sgs1 mgt1 strain (AID 161);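 also: 0% = growth of cultures given vehicle only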; settings: S. cerevisiae sgs1 mgt1 strain, stronger effect = higher value
How it was run: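 Growth of a repair-deficient yeast mutant was monitored after compound treatment and expressed as inhibition relative to vehicle-treated cultures.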

[8] = NCI Yeast Anticancer Drug Screen. Data for the bub3 strain (AID 167); settings: S. cerevisiae bub3 mutant strain, stronger effect = higher value
How it was run: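 Whole-cell yeast assay. The mutant strain was incubated with compounds, and growth inhibition was determined by comparison with vehicle-treated cells.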

[9] = NCI Yeast Anticancer Drug Screen. Data for the wt2 strain (AID 169);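 also: 0% = growth of vehicle-treated yeast cultures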; settings: S. cerevisiae wt2 strain growth inhibition, stronger effect = higher value
How it was run: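 Compound exposure of yeast; growth compared with vehicle controls; inhibition reported.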

[10] = NCI Yeast Anticancer Drug Screen. Data for the mlh1 strain (AID 171);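 also: 0% = growth of vehicle-treated control cultures of the same strain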; settings: S. cerevisiae mlh1 strain growth inhibition, stronger effect = higher value
How it was run: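 Compounds are applied to a genetically altered yeast strain, and its growth is compared with that of vehicle-treated cultures to give percent inhibition.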

[11] = NCI Yeast Anticancer Drug Screen. Data for the sgs1 strain (AID 173);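 also: 0% = growth of vehicle-only control cultures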; settings: S. cerevisiae sgs1 mutant, stronger effect = higher value
How it was run: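 Compounds applied to genetically altered yeast; growth compared with vehicle-treated cultures to give % inhibition.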

[12] = NCI Yeast Anticancer Drug Screen. Data for the mlh1 rad18 strain (AID 175); settings: S. cerevisiae mlh1 rad18 strain growth inhibition, stronger effect = higher value
How it was run: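 Cells of a genetically altered yeast strain, deficient in DNA damage repair, were treated with compound. Their growth was then compared with that of vehicle-treated cultures to give inhibition.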

[13] = NCI Yeast Anticancer Drug Screen. Data for the rad18 strain (AID 177); settings: S. cerevisiae rad18 mutant growth inhibition, stronger effect = higher value
How it was run: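 Compounds are applied to a repair-deficient yeast strain, and growth is compared with that of vehicle-treated cultures to give percent inhibition.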

[14] = NCI Yeast Anticancer Drug Screen. Data for the CLN2oe strain (AID 163);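 also: 0% = growth of vehicle-only control cultures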; settings: S. cerevisiae CLN2oe strain, stronger effect = higher value
How it was run: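 Compound-treated yeast; growth vs vehicle ctrl = % inhibition. Genetically altered strain (cell-cycle control).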

[15] = NCI Yeast Anticancer Drug Screen. Data for the cln2 rad14 strain (AID 165);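 also: 0% = growth equal to vehicle treated cultures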; settings: S. cerevisiae cln2 rad14 strain, stronger effect = higher value
How it was run: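 Growth inhibition, relative to vehicle-treated controls, is the read-out. The test organism is a yeast strain with defined genetic alterations, cln2 rad14.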

[16] = at 5.0 µM (retest, dose inferred, filed as 0.5)
[17] = at 50.0 µM (retest, dose inferred, filed as 5.0)

Measured: growth inhibition

CCCCOc1ccc2nc(C)cc(N=[N+]=[N-])c2c1
active: [1]; at 100.0 µM 86% | [4]; at 100.0 µM 92% | [5]; at 100.0 µM 79% | [6]; at 100.0 µM 98% | [7]; at 50.0 µM 91.2% | [8]; at 100.0 µM 87% | [9]; at 100.0 µM 93% | [10]; at 100.0 µM 97% | [11]; at 100.0 µM 96% | [12]; [17] 93% | [12]; at 50.0 µM 74.2% | [13]; at 100.0 µM 96%
inactive: [1]; at 1.2 µM 8% | [1]; at 3.7 µM 9% | [1]; at 11.0 µM 14% | [1]; at 33.0 µM 20% | [2]; at 1.2 µM 11% | [2]; at 3.7 µM 10% | [2]; at 11.0 µM 11% | [2]; at 33.0 µM 15% | [2]; at 100.0 µM 69% | [3]; at 1.2 µM -1% | [3]; at 3.7 µM -3% | [3]; at 11.0 µM 0% | [3]; at 33.0 µM 10% | [3]; at 100.0 µM 45% | [4]; at 1.2 µM 4% | [4]; at 3.7 µM -4% | [4]; [16] 19% | [4]; at 11.0 µM -1% | [4]; at 33.0 µM 33% | [4]; [17] 49% | [4]; at 50.0 µM 19.7% | [5]; at 1.2 µM 11% | [5]; at 3.7 µM 8% | [5]; [16] 7% | [5]; at 11.0 µM 14% | [5]; at 33.0 µM 28% | [5]; [17] -1% | [5]; at 50.0 µM 23.8% | [6]; at 1.2 µM 7% | [6]; at 3.7 µM 5% | [6]; at 11.0 µM 11% | [6]; at 33.0 µM 48% | [7]; [16] 12% | [7]; [17] -13% | [8]; at 1.2 µM 11% | [8]; at 3.7 µM 9% | [8]; [16] 5% | [8]; at 11.0 µM 12% | [8]; at 33.0 µM 31% | [8]; [17] 33% | [8]; at 50.0 µM 37% | [9]; at 1.2 µM 7% | [9]; at 3.7 µM 6% | [9]; at 11.0 µM 10% | [9]; at 33.0 µM 33% | [10]; at 1.2 µM 7% | [10]; at 3.7 µM 10% | [10]; at 11.0 µM 13% | [10]; at 33.0 µM 38% | [11]; at 1.2 µM 12% | [11]; at 3.7 µM 13% | [11]; at 11.0 µM 15% | [11]; at 33.0 µM 41% | [12]; [16] 8% | [13]; at 1.2 µM 16% | [13]; at 3.7 µM 19% | [13]; at 11.0 µM 23% | [13]; at 33.0 µM 51%

CCCCCCC=C(C(=O)OCC)C(=O)OCC
inactive: [1]; at 1.2 µM -2% | [1]; at 3.7 µM 0% | [1]; at 11.0 µM -1% | [1]; at 33.0 µM 2% | [1]; at 100.0 µM 23% | [2]; at 1.2 µM -2% | [2]; at 3.7 µM -3% | [2]; at 11.0 µM -6% | [2]; at 33.0 µM -7% | [2]; at 100.0 µM 4% | [3]; at 1.2 µM -1% | [3]; at 3.7 µM 4% | [3]; at 11.0 µM 7% | [3]; at 33.0 µM 14% | [3]; at 100.0 µM 24% | [4]; at 1.2 µM -2% | [4]; at 3.7 µM -3% | [4]; [16] -18% | [4]; at 11.0 µM -3% | [4]; at 33.0 µM -5% | [4]; [17] 11% | [4]; at 50.0 µM -8.3% | [4]; at 100.0 µM 22% | [5]; at 1.2 µM -1% | [5]; at 3.7 µM 1% | [5]; [16] -8% | [5]; at 11.0 µM -2% | [5]; at 33.0 µM 5% | [5]; [17] 46% | [5]; at 50.0 µM 38% | [5]; at 100.0 µM 22% | [6]; at 1.2 µM -3% | [6]; at 3.7 µM -4% | [6]; at 11.0 µM -2% | [6]; at 33.0 µM 2% | [6]; at 100.0 µM 13% | [7]; [16] -11% | [7]; [17] 68% | [7]; at 50.0 µM 42% | [14]; at 1.2 µM -4% | [14]; at 3.7 µM -4% | [14]; at 11.0 µM -8% | [14]; at 33.0 µM -10% | [14]; at 100.0 µM 3% | [15]; [16] -13% | [15]; [17] 19% | [15]; at 50.0 µM 18.1% | [8]; at 1.2 µM 0% | [8]; at 3.7 µM 0% | [8]; [16] -6% | [8]; at 11.0 µM -1% | [8]; at 33.0 µM 1% | [8]; [17] 18% | [8]; at 50.0 µM 63% | [8]; at 100.0 µM 17% | [9]; at 1.2 µM -2% | [9]; at 3.7 µM -3% | [9]; at 11.0 µM -5% | [9]; at 33.0 µM -4% | [9]; at 100.0 µM 16% | [10]; at 1.2 µM -2% | [10]; at 3.7 µM -2% | [10]; at 11.0 µM -7% | [10]; at 33.0 µM 1% | [10]; at 100.0 µM 19% | [11]; at 1.2 µM -1% | [11]; at 3.7 µM -1% | [11]; at 11.0 µM 1% | [11]; at 33.0 µM 5% | [11]; at 100.0 µM 30% | [13]; at 1.2 µM -1% | [13]; at 3.7 µM 5% | [13]; at 11.0 µM 8% | [13]; at 33.0 µM 14% | [13]; at 100.0 µM 32%
